Results as given in PubChem BioAssay AID2501 (Southern Research Specialized Biocontainment Screening …, 2010).
Hit rate of the full screen: of about 2,200 compounds, about 1,200 (55%) were called active. The set was probably picked from earlier hits. This is one part of the list. Unmarked numbers belong to inactive results. Cut-off not given; nearly all actives show IC50 up to about 92 µM.

assay: counter assay for TAg ATPase ADP read-out – biochemical, ADP-Hunter, fluorescence, counter-screen (AID 2501); settings: series mostly up to 100 µM; inhibition: at the top concentration;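 further: purified T antigen ATPase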;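 on inhibition: 0% = enzyme with vehicle and 100% = reference inhibitor wells; higher means more inhibition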

For `COC/C=C/C1=CC2=CC(=O)C(C)(OC(=O)c3cnc4ccccc4n3)C(=O)C2=CO1` (stereo unspecified), which “inhibition” value is on record?
The value was -8.04%.

For `N/C(=N\N=C\c1ccc(O)c(O)c1)c1nonc1N`, which IC50 is on record?
Its IC50 is 14 µM (active).

With `NC(=O)Nc1ccc(Nc2ccccc2)cc1` as the compound, how does the IC50 read?
Its IC50 is 4.72 µM (active).

For `COc1ccc(CC(O)COS(N)(=O)=O)cc1` (stereo unspecified), which “inhibition” value is on record?
Its value is -27.6%.

For `COC(=O)/C=C1/N/C(=N\c2nc(C)cc(C)n2)N(c2ccc(Cl)cc2)C1=O`, which “inhibition” value is on record?
Its value is -16.3%.

For `COCCNC(=O)Nc1ccc2nc(-c3ccco3)c(-c3ccco3)nc2c1`, which “inhibition” value is on record?
Its value is 19.3%.

Which IC50 does the source give for `Oc1ccccc1C(=S)N1CCCCCC1` here?
Its IC50 is 13.9 µM (active).

Which “inhibition” value does the source give for `Cc1ccc(NC(=O)COc2ccc(C3SCCS3)cc2)cc1` here?
The value was -2.46%.

Which “inhibition” value does the source give for `COc1cc(-c2cc(=O)c3c(O)c(OC)c(OC)c(O)c3o2)ccc1O` here?
Its value is -0.18%.

For `COc1cc(/C=N/Nc2nc3ccccc3o2)cc(OC)c1O`, which IC50 is on record?
Its IC50 is 6.58 µM (active).

Which “inhibition” value does the source give for `N#C/C(=C\c1cccc(Cl)c1)C(=O)c1ccccc1` here?
Its value is -20.2%.

Which IC50 does the source give for `O=c1[nH]c2ccc(NCc3ccc(F)cc3)cc2[nH]1` here?
Its IC50 is 5.43 µM (active).

Which “inhibition” value does the source give for `Cc1ccc(-c2c3c([nH]c(=S)c2C#N)CCCC3)o1` here?
The value was 15.4% [at 50 µM].

For `Cc1cc(N/N=C/c2ccc(O)cc2O)nc(N2CCOCC2)n1`, which IC50 is on record?
The IC50 was 22.7 µM (active).

For `Nc1ccc(O)c2ccccc12`, which “inhibition” value is on record?
Its value is 5.37%.

With `Cc1ccc(S(=O)(=O)N2[C@@H](c3ccc(Cl)cc3)C(C(=O)O)=CC[C@H]2c2ccc(C(C)C)cc2)cc1` as the compound, how does the “inhibition” value read?
The value was -7.5%.

For `CCN(CC)c1ccc(NC(=O)c2ccccc2F)cc1`, which IC50 is on record?
The IC50 was 4.71 µM (active).

With `CCOC(=O)C1CCN(C(=O)COC(=O)CSc2ccc([N+](=O)[O-])cc2)CC1` as the compound, how does the “inhibition” value read?
Its value is -18.3%.

Which IC50 does the source give for `O=C(O)c1ccccc1NS(=O)(=O)c1ccc(NNC(=S)Nc2ccc(OC(F)F)cc2)c([N+](=O)[O-])c1` here?
Its IC50 is 23 µM (active).

For `CCN(CC)c1ccc(NC(=O)c2ccco2)cc1`, which IC50 is on record?
Its IC50 is 4.57 µM (active).

Which IC50 does the source give for `Oc1ccc(N=Cc2cc(Br)c(N3CCOCC3)o2)cc1` here?
Its IC50 is 8.18 µM (active).

Which “inhibition” value does the source give for `COCc1cc(CN2CCN(CCc3ccccc3)C(CCO)C2)ccc1OC` (stereo unspecified) here?
The value was -22.7%.

For `C=Cc1ccc2c(c1)OCCOCCOCCOCCOCCO2`, which “inhibition” value is on record?
Its value is 10.9%.

For `CC(=O)Nc1ccc(NC(=O)C(C)N2CCN(S(=O)(=O)c3ccc(C)cc3)CC2)cc1` (stereo unspecified), which “inhibition” value is on record?
Its value is -33.8%.

With `O=C(/C=C/c1cccc(Cl)c1)c1ccc([N+](=O)[O-])o1` as the compound, how does the “inhibition” value read?
The value was -11.4%.

For `Nc1ccc(NC(=O)NC2CCCCC2)cc1`, which IC50 is on record?
Its IC50 is 9.21 µM (active).

With `CCN(CC)C(=O)c1cc([N+](=O)[O-])cc2c1-c1ccc([N+](=O)[O-])cc1C2=C(C#N)C#N` as the compound, how does the “inhibition” value read?
Its value is 19.6%.

Which IC50 does the source give for `COc1cc(C(=O)Nc2ccc(O)cc2)ccc1OC(C)=O` here?
The IC50 was 3.55 µM (active).

Which IC50 does the source give for `Oc1ccc(/C=N/N2CCN(c3ccccn3)CC2)cc1` here?
The IC50 was 10.4 µM (active).

For `NC(=O)Cn1c(=O)n(CCC(=O)NCCSCc2ccccc2)c(=O)c2ccccc21`, which “inhibition” value is on record?
Its value is -26.1%.

With `Cc1ccc(S(=O)(=O)N2CCOCC2)cc1NC(=O)CN1CCN(c2ccc(O)cc2)CC1` as the compound, how does the IC50 read?
Its IC50 is 5.44 µM (active).

Which IC50 does the source give for `O=C(Nc1ccc(O)cc1)/C(=C\c1ccncc1)NC(=O)c1ccccc1` here?
The IC50 was 10.7 µM (active).

Which IC50 does the source give for `COc1ccc(NC(=O)c2sc(=S)[nH]c2N)cc1` here?
Its IC50 is 8.22 µM (active).

Which IC50 does the source give for `CCN1C(=O)CC(N2CCC(Nc3ccc(OC)cc3)CC2)C1=O` (stereo unspecified) here?
Its IC50 is 4.87 µM (active).

Which IC50 does the source give for `CN(C)c1ccc(NC(=O)CC2NCCNC2=O)cc1` (stereo unspecified) here?
Its IC50 is 4.71 µM (active).

For `Cc1ccc(/C(O)=C2/C(=O)C(=O)OC2c2ccc(Cl)cc2)cc1` (stereo unspecified), which “inhibition” value is on record?
Its value is -3.47%.

Which IC50 does the source give for `O=C(CCl)Nc1ccc(N2CCCCCC2)cc1` here?
The IC50 was 0.76 µM (active).

Which “inhibition” value does the source give for `CCS(=O)(=O)N1CCC(C(=O)NCCN2CCOCC2)CC1` here?
The value was 20.6% [at 50 µM].

With `COc1cc(/C=c2\sc3n(c2=O)CCCN=3)ccc1O` as the compound, how does the IC50 read?
The IC50 was 4.98 µM (active).

For `COc1cc(/C=N/NC(=O)c2cccc([N+](=O)[O-])c2)ccc1O`, which IC50 is on record?
Its IC50 is 2.38 µM (active).

For `Cc1ccc(S(=O)(=O)CCSC(=N)N)cc1`, which “inhibition” value is on record?
The value was -0.73%.

For `O=C1NC(=Nc2ccc(O)cc2)S/C1=C\C=C\c1ccco1`, which IC50 is on record?
The IC50 was 3.48 µM (active).

For `CCCCn1nnnc1SCC(=O)Nc1ccc(N(C)C)cc1`, which IC50 is on record?
Its IC50 is 3.37 µM (active).

Which “inhibition” value does the source give for `Cc1ccc(S(=O)(=O)/N=C(/Sc2ccccc2C(=O)O)c2ccccc2)cc1` here?
The value was -7.39%.

For `CN(C)C(=O)c1c(-c2ccccc2)oc2ccc(O)cc12`, which IC50 is on record?
Its IC50 is 17.2 µM (active).

With `O=C1CCCC/C1=C\Nc1ccc(O)cc1` as the compound, how does the IC50 read?
The IC50 was 4.32 µM (active).

For `O=C(N/N=C/c1ccc(O)cc1)c1csc2ccccc12`, which IC50 is on record?
The IC50 was 4.27 µM (active).

With `COc1ccccc1CN1CC(C(=O)NCc2ncccc2C)CCC1=O` (stereo unspecified) as the compound, how does the “inhibition” value read?
The value was -1.4%.

With `O=C(CSc1n[nH]c(-c2ccccc2)n1)c1ccc(O)c(O)c1` as the compound, how does the IC50 read?
The IC50 was 10 µM (active).

Which IC50 does the source give for `CCOc1cc(N2CCOCC2)c(OCC)cc1NS(=O)(=O)c1ccc(Cl)s1` here?
Its IC50 is 6.56 µM (active).

For `O=C(O)CC1S/C(=N/N=C/C2CC=CCC2)NC1=O` (stereo unspecified), which “inhibition” value is on record?
Its value is 12.7%.
